# This is part of a sample that, as a whole, favours compounds with a hit. Of some 83,000 tested, about 20% had one in any assay.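 Negative percent growth values reflect cell death: -40 means 40% of the cells present at the start died, and -100 means all died.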 Values without a mark were called inactive. Activity calls are given as the source filed them. The calls were made as follows: active = growth percent below 10; inactive = the rest.
# Columns and labels:
# Assay in all cases: NCI-60 one-dose screen, 48 h (100 = growth as untreated, 0 = no growth, -100 = all killed)
# Settings in all cases: 10 µM unless noted
# DU-145 prostate = tested on: DU-145 prostate
# K-562 leukemia = tested on: K-562 leukemia
# MALME-3M melanoma = tested on: MALME-3M melanoma
# MDA-MB-231 breast = tested on: MDA-MB-231 breast
# RXF 393 renal = tested on: RXF 393 renal
# SF-268 CNS = tested on: SF-268 CNS
# SF-295 CNS = tested on: SF-295 CNS
# SF-539 CNS = tested on: SF-539 CNS
# UACC-257 melanoma = tested on: UACC-257 melanoma
# M14 melanoma = tested on: M14 melanoma
# HCT-15 colon = tested on: HCT-15 colon
# HT29 colon = tested on: HT29 colon
# SNB-75 CNS = tested on: SNB-75 CNS
# SNB-19 CNS = tested on: SNB-19 CNS
# U251 CNS = tested on: U251 CNS
# PC-3 prostate = tested on: PC-3 prostate
# SK-MEL-5 melanoma = tested on: SK-MEL-5 melanoma
# UACC-62 melanoma = tested on: UACC-62 melanoma
# LOX IMVI melanoma = tested on: LOX IMVI melanoma
# SK-MEL-28 melanoma = tested on: SK-MEL-28 melanoma
SMILES,growth (DU-145 prostate),growth (K-562 leukemia),growth (MALME-3M melanoma),growth (MDA-MB-231 breast),growth (RXF 393 renal),growth (SF-268 CNS),growth (SF-295 CNS),growth (SF-539 CNS),growth (UACC-257 melanoma),growth (M14 melanoma),growth (HCT-15 colon),growth (HT29 colon),growth (SNB-75 CNS),growth (SNB-19 CNS),growth (U251 CNS),growth (PC-3 prostate),growth (SK-MEL-5 melanoma),growth (UACC-62 melanoma),growth (LOX IMVI melanoma),growth (SK-MEL-28 melanoma)
COc1cc(C(=O)c2cc(C(C)=O)c3c(C)cccn23)cc(OC)c1OC,107%,94.6%,89.1%,76.1%,81.1%,106%,109%,97.5%,98.2%,96.1%,88.6%,103%,64.6%,78.7%,96.7%,90.2%,97.1%,70.5%,96.7%,103%
CCc1cc(OC(=O)N2CCC(N3CCCCC3)CC2)ccc1Nc1cc(-c2ccc(-n3cccn3)cc2)[nH]n1,-26.3% (active),-17.2% (active),-6.02% (active),59.5%,52.5%,75.9%,62.4%,-54.8% (active),-49.1% (active),-85.5% (active),-44.6% (active),-19.3% (active),97.3%,69.2%,55.8%,74.1%,60.2%,89.5%,-92% (active),-60.7% (active)
CC(C)=CCC[C@](C)(O)[C@H]1CC[C@]2(C)[C@@H]1CC[C@@H]1[C@@]3(C)CC[C@H](N)C(C)(C)[C@@H]3CC[C@]12C,72.2%,-41.2% (active),107%,85.4%,53.2%,86%,93.2%,87.9%,94%,92.9%,20.3%,59.6%,87.2%,81.2%,48.2%,68.3%,84.2%,91%,-82.5% (active),108%
Cc1cc2nc3c4cc(C#N)ccc4n(CCN(C)C)c3nc2cc1C,5.75% (active),3.51% (active),-68% (active),8.68% (active),-62.1% (active),-7.74% (active),-4.33% (active),-15.2% (active),-25.5% (active),-83.3% (active),2.02% (active),-44.3% (active),-8.73% (active),5.67% (active),2.73% (active),4.69% (active),-89.5% (active),-60.6% (active),-55.5% (active),-50.1% (active)
Cn1c(SCC(=O)c2ccco2)nc2ccccc2c1=O,106%,92%,98.3%,93.8%,124%,102%,104%,96.6%,99.7%,97.2%,84.9%,118%,86.2%,102%,105%,93.6%,98.1%,87%,95.2%,108%
CCCC/C(=C\c1ccc(O)c(O)c1)C(=O)NC(Cc1ccccc1)C(=O)C(=O)NCCc1ccc(OC)cc1 (stereo not given),104%,91.5%,101%,92.1%,96%,92%,97.8%,91.6%,100%,95%,93.4%,105%,86.9%,91.2%,103%,94.4%,98.9%,86.6%,89.4%,102%
COc1ccc(/C=N/NC(=O)c2c(N)nn(C)c2Nc2ccccc2)cc1Oc1ccccc1,101%,88%,91.1%,94.9%,87.1%,94%,90.4%,95.7%,96.9%,101%,87.7%,110%,88.2%,88.4%,93.6%,74.9%,93.8%,83.8%,95.3%,102%
O=C1[C@@H]2Cc3c([nH]c4ccccc34)[C@H](c3ccc(Br)cc3)N2C(=O)CN1C1CCN(Cc2c(Cl)cccc2Cl)CC1,96.3%,74.2%,107%,89%,120%,81.3%,100%,105%,102%,92.8%,89.4%,84.4%,66.3%,92.2%,96.9%,80%,95.6%,78.3%,91.7%,111%
Cn1cc(-c2nnc(N)nc2-c2c[nH]c3ccc(Br)cc23)c2cc(Br)ccc21,109%,105%,108%,98.7%,93.1%,106%,100%,102%,108%,102%,91.3%,97.1%,82.3%,98.7%,99.7%,102%,101%,97.7%,101%,101%
C#Cc1cc(C(=O)Nc2ccc(CNCCN3CCOCC3)c(C(F)(F)F)c2)ccc1C,97%,67.1%,92.1%,90.3%,74.7%,86.3%,99.6%,93.6%,98.6%,101%,88%,68.8%,76%,96.1%,80.7%,89.3%,94.2%,93.9%,1.04% (active),93.6%
Cc1cc(C)cc(NC2=C(Cl)C(=O)c3nc(C)ccc3C2=O)c1,2.27% (active),6.63% (active),76.1%,53.8%,75%,85.2%,77.2%,71.5%,30.1%,72.8%,9.74% (active),107%,96.4%,75.9%,89.8%,59.4%,69%,92.7%,-3.79% (active),81.8%
O=C(/C=C/c1cccc(F)c1)c1cccc(OCCCOc2cccc(C(=O)/C=C/c3cccc(F)c3)c2)c1,86.6%,21.7%,99.4%,81%,70.1%,92.1%,-19.8% (active),92.3%,107%,92%,9.37% (active),9.59% (active),112%,65.1%,34.5%,36.9%,99.4%,81.3%,-37.9% (active),106%
CCCCc1nc2c(N)nc3ccccc3c2n1Cc1cccc(CN)c1,60.2%,3.82% (active),22.6%,57.3%,47.6%,48.7%,55.8%,5.63% (active),-62.3% (active),-89.2% (active),55.9%,17.4%,15.1%,63.2%,38.5%,53.3%,55%,76.3%,18.1%,59.4%
N#C/C(=C\c1cccc2c1OCO2)C(=O)Nc1sc2c(c1C#N)CCCC2,111%,104%,105%,95.6%,123%,103%,97.2%,97%,110%,97.5%,102%,124%,102%,95.4%,96.9%,109%,101%,90.8%,104%,102%

# Source: PubChem BioAssay (NCI)
